Measurements: PubChem BioAssay
Calls of active or inactive are those of the source. Unless noted, the rule behind the calls is not given here.

Legend:
[1] = test system: Wnt5a (protein binding on small-molecule microarray); assay: small molecules binding Wnt5a protein – biophysical, small-molecule microarray, 635/667 nm fluorescence, primary screen (AID 1142); conditions: 635 nm fluorescence, higher = more signal;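 note: fluorescence read at 667 nm with signal to noise per printed feature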
[2] = ATP-based viability of Huh7 replicon cells – cell-based, CellTiter-Glo luminescence, basal, 48 h, cytotoxicity control for HCV replication inhibitor project, primary screen (AID 1143); conditions: higher = more signal, called active from +8 up or from −8 down;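 note: Huh7 hepatoma cells carrying a hepatitis C replication reporter with no stimulus; test concentration not given here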
[3] = Pseudomonas biofilm growth suppression – PAO1 strain, BacTiter-Glo luminescence, LB-PBS, primary screen (AID 1144); conditions: P. aeruginosa PAO1 biofilm, 12 h, higher = more signal
[4] = basal CRE-LacZ reporter activity in PC12 – cell-based, unstimulated, primary screen (AID 1145); conditions: no forskolin, luminescence, 4.5 h, higher = more signal, called active from +8 up or from −8 down
[5] = forskolin-driven CRE-LacZ activity in PC12 – cell-based, CRE-LacZ reporter, forskolin-stimulated, primary screen (AID 1146); conditions: luminescence, 4.5 h, higher = more signal, called active from +8 up or from −8 down;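 note: PC12 cells with 6xCRE LacZ reporter stimulated by forskolin 10 µM; beta-galactosidase reporter signal reflecting CREB driven transcription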
[6] = target: Streptavidin (Streptomyces avidinii) (UniProt P22629); assay: compounds binding control protein streptavidin – biophysical, small-molecule microarray, 635/667 nm fluorescence, artefact control for SMM compound annotation, primary screen (AID 1147); conditions: higher = more signal;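 note: signal reflects streptavidin binding to arrayed compounds as a control protein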
Chain of Streptavidin (Streptomyces avidinii) (P22629 whole entry, looked up): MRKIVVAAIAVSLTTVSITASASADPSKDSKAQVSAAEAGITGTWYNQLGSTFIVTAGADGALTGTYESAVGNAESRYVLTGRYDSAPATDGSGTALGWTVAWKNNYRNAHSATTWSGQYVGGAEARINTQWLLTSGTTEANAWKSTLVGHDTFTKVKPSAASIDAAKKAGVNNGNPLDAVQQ

[7] = probe aInhba binding on compound microarray – biochemical, small-molecule microarray, 635/667 nm fluorescence, primary screen (AID 1148); conditions: higher = more signal;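 note: score merges 667nm spot fluorescence with signal-to-noise for antibody binding to printed compounds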
[8] = target: Torsin-1A (Homo sapiens) (UniProt O14656); assay: TOR1A wild-type binding on microarray – cell lysate, small-molecule microarray, lysate, 635/667 nm, primary screen (AID 1149); conditions: COS7 hTOR1A-WT lysate, 635 nm fluorescence, higher = more signal
Chain of Torsin-1A (Homo sapiens) (O14656 whole entry, looked up): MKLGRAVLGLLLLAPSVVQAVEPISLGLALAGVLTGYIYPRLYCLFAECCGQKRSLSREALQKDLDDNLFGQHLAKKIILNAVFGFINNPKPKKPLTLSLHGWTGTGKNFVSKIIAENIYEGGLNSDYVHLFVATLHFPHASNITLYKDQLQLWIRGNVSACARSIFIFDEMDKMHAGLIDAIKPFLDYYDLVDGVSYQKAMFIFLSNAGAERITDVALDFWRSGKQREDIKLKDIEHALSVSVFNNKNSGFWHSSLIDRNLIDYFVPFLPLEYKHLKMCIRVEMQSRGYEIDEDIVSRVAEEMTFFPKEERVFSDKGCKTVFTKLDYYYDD

[9] = target: Torsin-1A (Homo sapiens) (UniProt O14656); assay: torsin A mutant lysate binding on microarrays – cell lysate, small-molecule microarray, COS7 lysate, 635/667 nm fluorescence, primary screen (AID 1150); conditions: COS7 hTOR1A mutant lysate, 635 nm fluorescence, higher = more signal;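 note: score pools 667 nm emission and signal to noise measuring lysate protein binding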
[10] = test system: Sonic hedgehog protein (Shh); assay: Sonic hedgehog microarray binding compounds – biochemical, small-molecule microarray, 635/667 nm fluorescence, primary screen (AID 1151); conditions: 635 nm fluorescence, higher = more signal;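 note: Shh protein binding to compounds spotted on small-molecule microarray slides; score combines spot fluorescence intensity with signal-to-noise across triplicate slides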
[11] = optical density shifts of acrAB sulA E. coli – strain DRC41, OD650, 48 h, E. coli filamentation inducer project, primary screen (AID 1152); conditions: higher = more signal, called active from +8 up or from −8 down;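 note: E. coli MC1000 strain DRC41 lacking acrAB efflux pump and sulA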
[12] = probe aLefty1 binding on compound microarray – biochemical, small-molecule microarray, 635/667 nm fluorescence, primary screen (AID 1153); conditions: higher = more signal;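 note: score merges spot fluorescence with signal-to-noise ratio from the scanned slide images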
[13] = plasmodial surface anion channel blockers, osmotic lysis – cell-based, P. falciparum Indochina, OD700, 1 h, primary screen (AID 1154); conditions: P. falciparum Indochina infected RBC osmotic lysis, higher = more signal, called active from +8 up or from −8 down
[14] = plasmodial surface anion channel blockers, osmotic lysis – cell-based, P. falciparum Indochina, OD700, 2 h, primary screen (AID 1155);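 note: lysis reports solute entry through the parasite surface anion channel PSAC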; conditions: P. falciparum Indochina infected erythrocytes, higher = more signal, called active from +8 up or from −8 down
[15] = changes in parasitized red cell lysis, either direction – P. falciparum Indochina, OD700, 3 h, PSAC antagonist project, primary screen (AID 1156); conditions: P. falciparum-infected erythrocytes, osmotic lysis, higher = more signal, called active from +8 up or from −8 down
[16] = plasmodial surface anion channel blockers, osmotic lysis – cell-based, P. falciparum Indochina, OD700, 18 h, primary screen (AID 1157); conditions: P. falciparum Indochina infected erythrocytes, osmotic lysis OD700, 18 h; higher = more signal, called active from +8 up or from −8 down
[17] = S6 kinase pathway phospho-S6 level changes – cell-based, A549, cytoblot, luminescence, serum-stimulated, primary screen (AID 1158); conditions: 5 h, higher = more signal;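 note: serum-stimulated A549 lung adenocarcinoma cells; signal is phosphorylated S6 detected by cytoblot immunostaining with HRP secondary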
[18] = target: NADPH oxidase 2 (Homo sapiens) (UniProt P04839); assay: compounds shifting NOX2 Amplex Red fluorescence – cell-based, HEK293-NOX2, PMA-stimulated, NOX inhibitor project, primary screen (AID 1159); conditions: 45 min, higher = more signal, called active from +8 up or from −8 down; note: test concentration not given here
Chain of NADPH oxidase 2 (Homo sapiens) (P04839 whole entry, looked up): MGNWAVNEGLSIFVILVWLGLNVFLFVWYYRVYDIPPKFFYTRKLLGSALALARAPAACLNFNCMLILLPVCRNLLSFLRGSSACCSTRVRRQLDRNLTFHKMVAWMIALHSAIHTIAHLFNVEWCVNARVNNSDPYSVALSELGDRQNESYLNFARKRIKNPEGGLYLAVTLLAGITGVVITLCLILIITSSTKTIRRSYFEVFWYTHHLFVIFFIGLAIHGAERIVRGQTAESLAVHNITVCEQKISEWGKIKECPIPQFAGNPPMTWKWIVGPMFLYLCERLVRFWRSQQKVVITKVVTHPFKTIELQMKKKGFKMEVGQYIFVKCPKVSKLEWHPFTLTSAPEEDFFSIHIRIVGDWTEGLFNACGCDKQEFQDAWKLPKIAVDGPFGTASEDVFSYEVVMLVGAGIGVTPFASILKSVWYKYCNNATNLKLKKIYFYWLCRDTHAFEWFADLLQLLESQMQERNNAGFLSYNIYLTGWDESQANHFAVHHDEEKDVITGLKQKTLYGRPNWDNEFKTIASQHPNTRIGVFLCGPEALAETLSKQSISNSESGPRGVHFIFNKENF

[19] = target: NADPH oxidase 4 (Homo sapiens) (UniProt Q9NPH5); assay: compounds shifting NOX4 Amplex Red fluorescence – cell-based, HEK293-NOX4, tetracycline-induced, NOX inhibitor project, primary screen (AID 1160); conditions: HEK293-NOX4, Amplex Red H2O2 fluorescence, 45 min; higher = more signal, called active from +8 up or from −8 down
Chain of NADPH oxidase 4 (Homo sapiens) (Q9NPH5 whole entry, looked up): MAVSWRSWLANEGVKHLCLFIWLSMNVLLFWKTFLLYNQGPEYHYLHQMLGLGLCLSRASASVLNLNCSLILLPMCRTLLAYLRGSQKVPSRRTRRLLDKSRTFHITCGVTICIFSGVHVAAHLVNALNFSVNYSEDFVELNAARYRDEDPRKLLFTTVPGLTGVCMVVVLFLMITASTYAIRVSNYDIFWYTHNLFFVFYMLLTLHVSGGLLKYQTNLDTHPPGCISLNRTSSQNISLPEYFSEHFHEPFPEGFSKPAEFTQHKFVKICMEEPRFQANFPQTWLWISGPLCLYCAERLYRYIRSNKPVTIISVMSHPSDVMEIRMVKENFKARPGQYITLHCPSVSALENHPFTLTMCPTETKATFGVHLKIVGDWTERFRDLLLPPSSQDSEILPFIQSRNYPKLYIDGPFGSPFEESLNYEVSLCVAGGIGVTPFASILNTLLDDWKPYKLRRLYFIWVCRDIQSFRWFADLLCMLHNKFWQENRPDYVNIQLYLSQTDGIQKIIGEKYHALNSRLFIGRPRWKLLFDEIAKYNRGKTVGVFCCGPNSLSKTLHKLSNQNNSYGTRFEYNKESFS

[20] = target: NADPH oxidase 5 (Homo sapiens) (UniProt Q96PH1); assay: compounds shifting NOX5 Amplex Red fluorescence – cell-based, HEK293-NOX5, NOX inhibitor project, primary screen (AID 1161); conditions: HEK293-NOX5, ionomycin, 45 min, higher = more signal
Chain of NADPH oxidase 5 (Homo sapiens) (Q96PH1 whole entry, looked up): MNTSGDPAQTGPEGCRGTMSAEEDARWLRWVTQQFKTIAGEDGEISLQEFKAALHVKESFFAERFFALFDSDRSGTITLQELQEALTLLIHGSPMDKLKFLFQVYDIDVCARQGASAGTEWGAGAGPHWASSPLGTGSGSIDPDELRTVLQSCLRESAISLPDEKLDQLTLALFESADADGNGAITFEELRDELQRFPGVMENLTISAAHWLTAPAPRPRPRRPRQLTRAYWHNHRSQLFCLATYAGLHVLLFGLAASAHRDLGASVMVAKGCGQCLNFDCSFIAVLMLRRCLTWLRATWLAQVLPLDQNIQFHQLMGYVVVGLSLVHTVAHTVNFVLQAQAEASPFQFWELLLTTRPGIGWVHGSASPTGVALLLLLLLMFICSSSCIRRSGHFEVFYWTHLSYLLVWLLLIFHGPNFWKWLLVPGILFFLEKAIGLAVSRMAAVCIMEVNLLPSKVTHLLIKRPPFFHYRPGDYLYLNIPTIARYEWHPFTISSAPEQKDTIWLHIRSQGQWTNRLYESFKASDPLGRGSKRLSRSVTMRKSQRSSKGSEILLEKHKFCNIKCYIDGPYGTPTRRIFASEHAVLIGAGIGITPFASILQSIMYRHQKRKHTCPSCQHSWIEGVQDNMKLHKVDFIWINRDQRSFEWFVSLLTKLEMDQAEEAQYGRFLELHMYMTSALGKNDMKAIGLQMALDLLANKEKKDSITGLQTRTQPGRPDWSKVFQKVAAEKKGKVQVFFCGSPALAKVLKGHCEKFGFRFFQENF

Row | SMILES | composite z-score [1] | z-score [2] | z-score [3] | z-score [4] | z-score [5] | composite z-score [6] | composite z-score [7] | composite z-score [8] | composite z-score [9] | composite z-score [10] | z-score [11] | composite z-score [12] | z-score [13] | z-score [14] | z-score [15] | z-score [16] | z-score [17] | z-score [18] | z-score [19] | z-score [20]
1 | COC(=O)[C@@H]1CC[C@H](C)[C@@H](c2ccc(Br)cc2)N1C[C@@H](O)CN=[N+]=[N-] | 0.538 | -3.06 (inactive) | -1.91 (inactive) | 0.105 (inactive) | -0.571 (inactive) | 0.398 | -0.224 | 0.54 | -0.117 | 0.581 | -1.67 (inactive) | -0.147 | 1.87 (inactive) | -0.514 (inactive) | 0.27 (inactive) | -0.956 (inactive) | 1.84 | 0.0777 (inactive) | -1.37 (inactive) | 0.126
2 | O=C(NCCC[N+]1=CC=NC1c1ccccc1)N1CCCc2nc(-c3ccc(Br)cc3)ccc21 (stereo not given) | -0.215 | -2.49 (inactive) | 0.616 (inactive) | -0.888 (inactive) | -0.0384 (inactive) | 0.0054 | -0.118 | 0.291 | 0.405 | 0.322 | 0.315 (inactive) | -0.164 | 5.32 (inactive) | 0.705 (inactive) | 1.5 (inactive) | 0.518 (inactive) | -0.26 | 0.528 (inactive) | -0.261 (inactive) | -1.64
3 | C#CCCCON=C1C[C@@H](O)[C@@H](O)[C@@H]2[C@@H]3C(=O)N(C4CCCCC4)C(=O)[C@@H]3CC[C@@H]12 | -0.0633 | 0.0192 (inactive) | -0.356 (inactive) | 1.78 (inactive) | -0.0263 (inactive) | -0.383 | -0.286 | -0.0195 | -0.336 | 0.353 | 0.0164 (inactive) | -0.276 | 1.17 (inactive) | -0.164 (inactive) | -0.492 (inactive) | 0.132 (inactive) | -0.25 | 1.13 (inactive) | 0.699 (inactive) | -0.0773
4 | C#CCCCON=C1C[C@@H](O)[C@@H](O)[C@@H]2[C@@H]3C(=O)N(C[C@@H]4CCCO4)C(=O)[C@@H]3CC[C@@H]12 | 0.195 | 0.0109 (inactive) | -0.164 (inactive) | 0.0687 (inactive) | 0.305 (inactive) | 0.269 | -0.142 | 0.308 | 0.28 | 0.305 | 0.225 (inactive) | 0.145 | -0.262 (inactive) | 0.284 (inactive) | -1.08 (inactive) | 0.354 (inactive) | -0.53 | -3.03 (inactive) | 0.424 (inactive) | -0.0863
5 | CC(C)[C@H](NC(=O)OC(C)(C)C)[C@@H](O)CC(=O)C(C)(C)C | -0.103 | 0.207 (inactive) | -1.09 (inactive) | -0.795 (inactive) | -0.422 (inactive) | 0.247 | -0.148 | 0.322 | 0.0647 | 0.473 | 0.14 (inactive) | -0.267 | -0.0522 (inactive) | 0.0094 (inactive) | 0.155 (inactive) | 0.126 (inactive) | 0.372 | 2.2 (inactive) | 0.34 (inactive) | 0.195
6 | CCOC(=O)CCN1C(=O)[C@H]2[C@H]3[C@H](O)[C@H](O)CC(=NOCC=C(C)CCC=C(C)C)[C@H]3CC[C@H]2C1=O | 0.0888 | -0.148 (inactive) | 1.18 (inactive) | 0.153 (inactive) | 0.462 (inactive) | 0.344 | 0.12 | 0.703 | 0.355 | -0.423 | 1.04 (inactive) | 0.148 | 1.09 (inactive) | 0.887 (inactive) | 1.25 (inactive) | 0.378 (inactive) | 0.199 | -4.23 (inactive) | 0.943 (inactive) | 0.546
7 | COC(=O)[C@@H]1CC[C@H](C)[C@@H](c2ccc(Br)cc2)N1 | 0.224 | 0.336 (inactive) | -0.984 (inactive) | 0.372 (inactive) | -0.257 (inactive) | 0.0708 | 0.0705 | 0.387 | 0.0795 | -0.0173 | -0.824 (inactive) | -0.0879 | -0.452 (inactive) | -0.219 (inactive) | -0.772 (inactive) | -0.0454 (inactive) | -0.0984 | 1.62 (inactive) | -1.48 (inactive) | -0.595
8 | COc1ccc(COC(=O)NN=C2C[C@@H](O)[C@@H](O)[C@@H]3[C@@H]4C(=O)N(C5CCCCC5)C(=O)[C@@H]4CC[C@@H]23)cc1 | 0.0311 | -0.252 (inactive) | 0.755 (inactive) | 2.32 (inactive) | 0.0868 (inactive) | 0.576 | -0.0774 | -0.367 | 0.223 | -0.791 | -0.83 (inactive) | 0.94 | 6.59 (inactive) | 1.25 (inactive) | 0.101 (inactive) | 0.622 (inactive) | -0.185 | -0.623 (inactive) | -0.069 (inactive) | 0.391
